Assay outcomes: PubChem BioAssay, National Center for Advancing Translational Sciences (NCATS)
A selection: hits, their analogues and other compounds. The true share with any hit is near 9.2%.
HPGD block: HPGD (human) dehydrogenase inhibition; 150,000 compounds, 4.3% hits; P15428; purified HPGD, NADH fluorescence kinetic, PGE2 substrate; Potency, µM, for inactives: at the highest dose activity change, negative = inhibition, most hits filed as inhibitors; further: on the % scale 0 is the no-effect control and ±100 the full control effect
Target sequence (P15428 whole entry, looked up): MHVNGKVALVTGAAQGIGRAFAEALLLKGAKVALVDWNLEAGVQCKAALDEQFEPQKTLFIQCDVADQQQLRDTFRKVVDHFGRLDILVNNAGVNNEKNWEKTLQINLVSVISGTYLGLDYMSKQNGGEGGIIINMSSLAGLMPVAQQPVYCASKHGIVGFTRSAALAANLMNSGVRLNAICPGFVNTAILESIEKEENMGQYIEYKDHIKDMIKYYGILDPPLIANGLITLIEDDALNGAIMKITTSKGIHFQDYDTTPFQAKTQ
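20 nM HPGD preincubated 15 min at room temperature with compound in 50 mM Tris-HCl pH 8, 0.01% Tween 20. Started with 1 mM NAD+ and 30 uM prostaglandin E2; NADH fluorescence (360/450 nm) read 5 times over 30-s intervals, last minus first.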
ALDH1A1 inh: blocks purified human ALDH1A1 activity; P00352; Purified ALDH1A1, NADH fluorescence, propionaldehyde substrate; Potency, µM (doses to about 75.3 µM), for inactives: top-dose activity, negative = inhibition, hits mostly inhibitors; 220,000 compounds, 7.3% hits;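 further: plate controls were no enzyme wells and a reference inhibitor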
Target sequence (P00352 whole entry, looked up): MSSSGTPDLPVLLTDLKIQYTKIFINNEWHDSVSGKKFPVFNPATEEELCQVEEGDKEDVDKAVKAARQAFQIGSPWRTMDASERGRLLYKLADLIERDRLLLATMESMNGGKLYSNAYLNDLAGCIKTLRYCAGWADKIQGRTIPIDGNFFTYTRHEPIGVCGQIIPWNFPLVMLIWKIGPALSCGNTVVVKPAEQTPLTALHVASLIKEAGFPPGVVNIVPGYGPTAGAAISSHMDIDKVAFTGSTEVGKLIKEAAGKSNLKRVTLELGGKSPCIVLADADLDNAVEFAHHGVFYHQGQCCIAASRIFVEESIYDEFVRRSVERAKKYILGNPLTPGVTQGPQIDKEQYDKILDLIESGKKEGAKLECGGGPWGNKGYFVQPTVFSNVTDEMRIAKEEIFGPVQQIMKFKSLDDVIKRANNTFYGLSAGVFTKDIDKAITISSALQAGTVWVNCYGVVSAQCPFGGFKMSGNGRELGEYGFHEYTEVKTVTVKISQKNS
Lamin A splicing: LMNA splicing modulation; HeLa LMNA splicing GFP/RFP minigene ratio, 48 h; 200,000 compounds, 0.01% hits; Potency, µM (titrated, usually from 46.1 µM), for inactives: at the highest dose ratio change, negative = inhibition, usual class: inhibitors; active means well fitted inhibition curve with a large enough effect in the signal ratio, with a control signal flat, not every such curve was filed as active; inconclusive means small, poorly fitted or top-dose-only effect, or effect the other way, or a change in a side signal; the % refers to the signal ratio; further: on the % scale 0 is the no-effect control and ±100 the full control effect
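S3 HeLa cells stably expressing lamin A-EGFP splicing minigene plus DsRed2, 600 cells/well, 48 h compound exposure at 37C. Laser-scanning cytometry; analysed as GFP (500-530 nm)/RFP (575-640 nm) total intensity ratio; 0.5% DMSO vehicle.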
HTT ATP protect: protects HTT-Q103 PC12 cells, measured by ATP. PC12 HTT-Q103 induced, cytoprotection, ATP luminescence, 40 h. Potency, µM (top dose mostly 56.4 µM), without a hit: cytoprotection (ATP increase), usual class: activators. 230,000 compounds, 0.14% hits. AID 1471; active means well fitted curve in the direction sought with a large enough effect; inconclusive means small, poorly fitted or top-dose-only effect, or another doubt; inactive means no such curve, though single readings can be large; an effect the other way counts as inactive or inconclusive; further: % of control where 0% means no effect; nearly all actives have a fitted effect of over 45% in size
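ATP quantification (ATPlite) reports survival of PC12 cells in which tebufenozide, 100 nM final, switches on Htt exon 1 with 103 glutamines linked to GFP; compounds are titrated.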
HttQ103 aggreg: reduces HttQ103-GFP aggregates in PC12 cells; 220,000 compounds, 1.1% hits; Potency, µM (highest dose often 46.1 µM), without a hit: top-dose activity change, negative = inhibition, actives largely listed as inhibitors; PC12 HttQ103-GFP aggregates, Acumen cytometry, 40 h; active means well fitted curve in the direction sought with a large enough effect; inconclusive means small, poorly fitted or top-dose-only effect, or another doubt; inactive means no such curve, though single readings can be large; an effect the other way counts as inactive or inconclusive; further: on the % scale 0 is the no-effect control and ±100 the full control effect; nearly all actives have a fitted effect of over 60% in size
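Aggregate formation scored by laser-scanning cytometer (488 excitation, 500–530 emission) in lysed PC12 cells expressing Q103-GFP after 100 nM tebufenozide induction; library tested in dose series, with ATPLite reagent added in the multiplex.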
JMJD2E inh: blocks human JMJD2E demethylase activity; B2RXH2; JMJD2E catalytic domain, FDH-coupled NADH fluorescence (FDH is formaldehyde dehydrogenase); Potency, µM (top dose mostly 57.1 µM), for the others: at the top dose activity change, negative = inhibition, usual class: inhibitors; 230,000 compounds, 1.6% hits; AID 2147;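 further: 0% = wells with enzyme and -100% = buffer wells without enzyme; nearly all actives have a fitted effect of over 50% in size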
An asterisk follows results filed as active; ? = inconclusive; . = no result given; [ ] = another dose, or the depositor's remark. Unless noted, the call rests on the fitted dose curve; in most records, active means well fitted inhibition curve with a large enough effect (not every such curve was filed as active); inconclusive means small, poorly fitted or top-dose-only effect, or another doubt; inactive means no such curve, though single readings can be large or run the other way. Potency means the concentration at half of the fitted maximal effect.

SMILES	HPGD block	ALDH1A1 inh	Lamin A splicing	HTT ATP protect	HttQ103 aggreg	JMJD2E inh
Cc1ccc(S(=O)(=O)Cc2ccc(C(=O)N3CCc4ccccc4C3)o2)cc1	-16%	1%	1%	6%	-6%	-8%
NNC(=O)c1ccc(OCc2nc3ccccc3[nH]2)cc1	-14%	?	.	-12%[10 µM]	.	.
COc1ccc(S(=O)(=O)Nc2nnc(C(C)(C)C)s2)cc1	10µM*	10µM*	6%	3%[10 µM]	-8%	10%
COc1ccc2c(c1O)C(=O)c1ccccc1C2=O	.	9%	.	-16%[10 µM]	-6%[9.22 µM]	1%
CN1CCN(C(=S)NC(=O)c2ccc(Cl)cc2)CC1	.	18µM*	16%[46 µM]	-4%[10 µM]	-1%[9.22 µM]	10%
O=C(c1ccco1)N1CCN(C(c2ccccc2F)c2nnnn2CC2CCCO2)CC1 (stereo not given)	-10%	?	9%	-20%[10 µM]	-13%	-9%
CN(C)c1ccc(C(=O)/C=C/c2ccco2)cc1	32µM*	8.9µM*	?	8%[10 µM]	14%	?
COc1cccc(Nc2ncnc3ccccc23)c1	-7%	16%	?	-61%	?	-8%
O=C(COC(=O)CCSc1ccc(Cl)cc1)NCCc1ccccc1	.	0%	-7%	10%[10 µM]	?	4%
O=C(NCCCN=C1NS(=O)(=O)c2ccccc21)c1ccc(S(=O)(=O)N2CCCCC2)cc1	-19%	14µM*	?	23%	-2%	10%
CC(NC(=O)c1cc(-c2ccc(O)cc2)on1)c1ccccc1 (stereo not given)	.	.	.	-20%	.	.
Cc1ccc(Sc2ncnc(N)c2[N+](=O)[O-])cc1	-19%	0%	?	22%[10 µM]	-3%	8%
O=C1c2ccccc2S(=O)(=O)N1CC1CC(c2ccccc2)=NO1 (stereo not given)	-16%	?	1%	-20%	-6%	-2%
CCSc1nnc([C@H](Cc2ccccc2)NC(=O)OC(C)(C)C)o1	-4%	?	-4%	1%	15%	-1%
Cn1nnnc1SCc1ccc(C(=O)Nc2ccccc2F)cc1	16µM*	?	12%	-11%	?	5%
Cc1cc(C)c2c(CN3CCN(Cc4ccc5c(c4)OCO5)CC3)cc(=O)oc2c1C	-6%	1.6µM*	?	-6%[0.074 µM]	-9%	4%
Cc1ccc(C2CC(=O)Oc3ccc(O)cc32)cc1 (stereo not given)	?	32µM*	.	-76%[96.6 µM]	.	.
Fc1ccc(CN2C3=NCCN3c3ccccc32)cc1	.	.	.	?	?	9%
CC[C@@]1([C@@H]2O[C@@H]([C@H]3O[C@@](O)(CO)[C@H](C)C[C@@H]3C)C[C@@H]2C)CC[C@H]([C@]2(C)CC[C@]3(C[C@H](O)[C@@H](C)[C@@H]([C@@H](C)[C@@H](OC)C(C)C(=O)O)O3)O2)O1 (stereo not given in full)	-8%	1%	.	-279%	.	.
O=C(NCCCCc1ccccc1)C12CN(Cc3ccccc3)CC1C(c1cccc([N+](=O)[O-])c1)=NO2 (stereo not given)	-7%	?	-13%	0%[10 µM]	3%	-7%
Cc1[nH][nH]c(=O)c1C(c1c(C)[nH][nH]c1=O)c1cn(Cc2cccc3ccccc23)c2ccccc12	-10%	0.32µM*	1%	-53%	-11%	28%
N#CCCCN1C(=O)C(=C(C#N)C#N)c2ccccc21	.	0.79µM*	-16%[46 µM]	4%[10 µM]	-13%[9.22 µM]	-4%
CC1CCN(S(=O)(=O)c2cccc(C(=O)NNC(=O)c3ccco3)c2)CC1	.	.	.	5%[10 µM]	-17%[9.22 µM]	2%
O=C(COc1ccc(Cl)cc1Cl)NC(=S)N1CCCc2ccccc21	22µM*	7.5µM*	?	13%	?	3%
Cc1ccc(NC(=O)/C=C/C(=O)O)c([N+](=O)[O-])c1	-7%	18µM*	-3%	7%[10 µM]	-2%	7%
SMILES	HPGD block	ALDH1A1 inh	Lamin A splicing	HTT ATP protect	HttQ103 aggreg	JMJD2E inh
O=C(NNC(=O)c1ccccc1Cl)c1cc2cc(OC(F)(F)F)ccc2[nH]1	.	.	.	-2%[10 µM]	13%[9.22 µM]	?
COc1ccc(N2CCN(C(=O)c3cccnc3SCc3cccc(Br)c3)CC2)cc1	.	-2%	8%[46 µM]	-17%	22µM*	2%
Nc1c(C(=O)NC2CC2)sc2nc3c(c(-c4ccco4)c12)CC/C3=C/c1ccco1	16µM*	16µM*	2%	10%[10 µM]	22%	?
NC(=O)c1nnn(Cc2cc(Cl)c(C(=O)c3ccc(Cl)cc3)c(Cl)c2)c1N	-6%	6%[13.5 µM]	.	16%[10 µM]	.	.
N/C(=N\OC(=O)CCC1CCCC1)c1cccc([N+](=O)[O-])c1	.	-2%	-11%	3%[10 µM]	10%	1%
CCCC(=O)Nc1ccc(C(=O)NCC2CCCO2)cc1 (stereo not given)	11µM*	?	0%	16%[10 µM]	2%	-3%
CCCOc1ccc(N2C(=O)CC(N(CCc3ccc(OC)c(OC)c3)C(=S)Nc3ccccc3)C2=O)cc1 (stereo not given)	-16%	25µM*	?	6%[1.9 µM]	-5%	-3%
Cc1cccc(CNc2ncncc2-c2ccccc2CN(C)C)c1	.	9%	-6%	13%	.	.
Cc1ccccc1Cn1c(O)c(N=NC(=S)Nc2ccccc2F)c2ccccc21	.	32µM*	?	2%	?	7%
O=C(CCCc1ccc(-c2ccccc2F)cc1)Nc1ccc(O)cc1	-17%	?	.	-19%	.	-7%
O=C(NC(=S)Nc1nc2c(s1)CCCC2)c1ccc(C(=O)c2ccccc2)cc1	-23%	3.5µM*	?	.	-3%	8%
Oc1c(C(c2ccccc2Cl)N2CCCC2)ccc2cccnc12 (stereo not given)	.	?	2%[46 µM]	-80%[10 µM]	?	?
COc1ccc(N(C)C(=O)c2cc3c(Cl)nc4ccccc4c3s2)cc1	16µM*	-6%	?	11%[10 µM]	16%	-14%
CCCCCc1ccc(CC(=O)O)cc1	.	?	4%	-33%	5%	5%
Cc1ccc(NC(=O)c2ccccc2NS(=O)(=O)c2ccc(Cl)s2)cc1	-6%	-13%	?	-39%[10 µM]	3.2µM*	2%
CCS(=O)(=O)c1ccc2oc(Nc3ccc(C(C)C)cc3)nc2c1	4µM*	4µM*	-3%	6%[10 µM]	11%	?
O=C(N/N=C/c1cccc(OC(=O)N2CCOCC2)c1)c1cccs1	-9%	9%	-6%	19%[10 µM]	-3%	0%
Cc1cc(=O)n(C(C)C(=O)N2CCCc3ccccc32)c2c1c(C)nn2-c1ccccc1 (stereo not given)	.	.	-28%[46 µM]	.	.	.
Cc1ccc(S(=O)(=O)Nc2cccc(-c3cn4ccsc4n3)c2)cc1	-3%	16µM*	?	-24%	-10%	-2%
COc1ccc(CCNC(=O)C(NS(=O)(=O)c2ccc3c(c2)CCN3C(C)=O)C(C)C)cc1OC (stereo not given)	.	-3%	?	-6%	4%	7%
Cc1ccc(-n2[nH]c(=O)c3cccnc32)cc1	16µM*	4%	1%	-8%	17%	7%
O=C(O)c1ccc(NS(=O)(=O)c2cccc3ccccc23)cc1	3%	-4%	.	.	.	.
O=C(Nc1ccc(S(=O)(=O)NCC2CCCO2)cc1)c1ccccc1 (stereo not given)	.	-4%	.	-14%	-4%	2%
